This passage reports Potency results from PubChem BioAssay (Tox21).

Each structure is given as a SMILES string. A number with no mark means an inactive call. Inconclusive results are not listed. Calls of active or inactive are those of the source. Unless noted, the call rests on the fitted dose curve.

Assay [1] is described as follows: Nuclear factor erythroid 2-related factor 2/antioxidant responsive element (Nrf2/ARE) small molecule agonists: qHTS cell viability counter screen in human keratinocytes (AID 1919968; active means well fitted curve in the direction sought with a large enough effect in the repeat runs; an effect the other way counts as inactive or inconclusive; further: nearly all actives have a fitted effect of over 55% in size; further: potency means the concentration at half of the fitted maximal effect). The method in brief:
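KeratinoSens cells (HaCaT keratinocytes stably carrying an ARE-luciferase reporter) were seeded at 1,500 cells/well and rested 5 h at 37 C/5% CO2. They were then exposed to compounds in DMSO for 23 h. Viability was read by CellTiter-Fluor fluorescence after 1 h.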

Assay [2] addresses Gonadotropin-releasing hormone receptor (Homo sapiens) (UniProt P30968). As to the kind of experiment: Human gonadotropin-releasing hormone receptor (GnRHR) small molecule agonists, calcium flux assay in GnRHR-HEK293 cells (AID 1920063). Further: nearly all actives have a fitted effect of over 35% in size. Further: potency means the concentration at half of the fitted maximal effect. The method in brief:
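HEK293 cells stably expressing human GnRHR were plated 18 h at 37 °C, loaded with calcium dye 1 h at 37 °C, then given compound in agonist mode; fluorescence (Ex/Em 480/540) read kinetically for 3 min at 1 s intervals.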

The target in assay [3] is KiSS-1 receptor (Homo sapiens) (UniProt Q969F8). As to the kind of experiment: Human kisspeptin (KISS1R) small molecule agonists, calcium flux assay in KISS1R-HEK293 cells (AID 1920064; active means well fitted curve in the direction sought with a large enough effect in the repeat runs; an effect the other way counts as inactive or inconclusive). The method in brief:
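HEK293 cells stably expressing human KISS1R were plated 18 h at 37 °C, loaded with calcium dye for 1 h at 37 °C, then given compound by pin tool. Fluorescence (Ex/Em 480/540) was read kinetically for 3 min.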

Assay [4] in a line: G protein-coupled receptor (GPCR) small molecule agonists, calcium flux assay: HEK293 wild type cell line counter screen (AID 1920065). The method in brief:
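Cells were plated and cultured 18 h at 37 C/5% CO2, then loaded with calcium dye for 1 h at 37 C. Compounds in DMSO were pin-transferred in agonist mode, and fluorescence (Ex/Em 480/540) was read kinetically for 3 min at 1 s intervals.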
(In general: A change in cytosolic calcium serves as a functional read-out for many receptors and channels.)

Assay [5] can be described thus: p53 small molecule agonists, cell-based qHTS assay with human liver microsomes: qHTS cell viability counter screen (AID 1963579). Further: nearly all actives have a fitted effect of over 45% in size. The method in brief: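 Metabolic activation used human liver microsomes and NADPH, both 0.5 mg/mL final, over 16 hours at 37 C on p53RE-bla cells (4,000/well). Cytotoxicity measured by CellTiter-Glo luminescence, 30 min at room temperature.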
In general terms: In qHTS, concentration-response curves come from the screen itself.

A short description of assay [6]: p53 small molecule agonists, cell-based qHTS assay with rat liver microsomes: qHTS cell viability counter screen (AID 1963580). Further: nearly all actives have a fitted effect of over 45% in size. The essentials:
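HCT-116 p53RE-bla, 4,000 cells/well, 5 h pre-incubation; cpd + rat liver microsomes 0.5 mg/mL + NADPH 0.5 mg/mL (final); 16 h, 37 C; CellTiter-Glo, 30 min RT; luminescence.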

Assay [7] is described as follows: p53 small molecule agonists, cell-based qHTS assay: qHTS cell viability counter screen (AID 1963581). Further: nearly all actives have a fitted effect of over 45% in size. The essentials: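 p53RE-bla HCT-116 cells were exposed to compounds for 16 h at 37 C; after the beta-lactamase FRET read in the same wells, CellTiter-Glo was added and luminescence (intracellular ATP) read after 30 min at room temperature.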
In assay [8] the target is 5-hydroxytryptamine receptor 2A (Homo sapiens) (UniProt P28223). The experiment in a line: 5-hydroxytryptamine receptor 2A (HTR2A) small molecule antagonists, cell-based qHTS assay (AID 1963586). Further: nearly all actives have a fitted effect of over 45% in size. Further: potency means the concentration at half of the fitted maximal effect. The method in brief: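 Antagonist-mode intracellular calcium assay: DOI (4 nM) added after 5 min compound pre-incubation at room temperature to dye-loaded HTR2A-CHO cells. Fluorescence followed for 3 min, sampled every second.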

Assay [9] shares this target. The experiment in a line: 5-hydroxytryptamine receptor 2A (HTR2A) small molecule agonists, cell-based qHTS assay (AID 1963587). Further: nearly all actives have a fitted effect of over 30% in size. Further: potency means the concentration at half of the fitted maximal effect. The method in brief: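 Kinetic calcium-flux fluorescence (2 min, 1 sec intervals) after compound addition in agonist mode. HTR2A-CHO cells were cultured 18 h, then dye-loaded 1 h at 37 C.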
Assay [10] concerns the target Muscarinic acetylcholine receptor M1 (Homo sapiens) (UniProt P11229). As to the kind of experiment: Cholinergic receptor muscarinic 1 (CHRM1) small molecule agonists, cell-based qHTS assay (AID 1963589). Further: nearly all actives have a fitted effect of over 35% in size. The essentials: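 CHO cells stably expressing human CHRM1, seeded 18 h at 37 C/5% CO2, dye-loaded 1 h at 37 C, then given compound in agonist mode; intracellular calcium fluorescence read kinetically at 1 s intervals. Fifteen concentrations, three independent runs.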

The nature of assay [11]: cAMP Responsive Elements (CRE) small molecule agonists, cell-based qHTS assay (AID 1963590). The method in brief:
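CRE-bla HEK 293T cells in DMEM with 10% dialyzed FBS, NEAA, pyruvate and 25 mM HEPES were plated 18 h at 37 C/5% CO2, then exposed to compounds in DMSO for 3 h before LiveBLAzer B/G FRET substrate addition.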

A short description of assay [12]: cAMP Responsive Elements (CRE) small molecule antagonists, cell-based qHTS assay (AID 1963591; active means well fitted inhibition curve with a large enough effect in the signal ratio in the repeat runs, not every such curve was filed as active; the % refers to the signal ratio). The essentials:
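CRE-bla HEK293T cells were plated 18 h at 37 °C/5% CO2, pinned with compound in DMSO, then stimulated with NKH477 at 0.25 uM final for 3 h. LiveBLAzer B/G FRET substrate was added and plates incubated 2 h at room temperature.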

Assay [13] deals with Beta-2 adrenergic receptor (Homo sapiens) (UniProt P07550). As to the kind of experiment: Adrenergic beta2 receptor (ADRB2) small molecule antagonists, cell-based qHTS assay (AID 1963592). Further: series mostly up to about 92 µM; nearly all actives have a fitted effect of over 50% in size. The method in brief: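 Cells (CHO, stable ADRB2 overexpression) incubated 18-20hr at 37C; compounds added from DMSO; agonist mix (1nM isoproterenol, 100uM IBMX, 25uM Ro-20-1724) added; 0.5hr RT; d2-cAMP and anti-cAMP-cryptate added; 1hr RT; 665/615 nm read.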

The target in assay [14] is D(2) dopamine receptor (Homo sapiens) (UniProt P14416). As to the kind of experiment: Dopamine D2 receptor (DRD2) small molecule agonists, cell-based qHTS assay (AID 1963594). Further: nearly all actives have a fitted effect of over 35% in size. The essentials:
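cAMP accumulation in DRD2-HEK293 cells measured by HTRF after 1 h detection; compounds added 10 min before NKH477 (200nM […]) forskolin-analogue stimulation, 30 min at room temperature, with Ro20-1724 present at 0.1 mM final.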

Assay [15] has the same target. As to the kind of experiment: Dopamine D2 receptor (DRD2) small molecule antagonists, cell-based qHTS assay (AID 1963595; active means well fitted inhibition curve with a large enough effect in the signal ratio in the repeat runs, with a control signal flat; the % refers to the signal ratio). The method in brief:
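Stable D2 receptor HEK293 line, 24 h after seeding. Compound preincubated 10 min, then quinpirole (12 nM) with forskolin analogue NKH477 (200 nM), 30 min, room temperature. Detection by time-resolved FRET of cAMP.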

The nature of assay [16]: p53 small molecule agonists, cell-based qHTS assay with human liver microsomes (AID 1963577).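 Further: p53 response element beta-lactamase reporter cells with liver microsomes plus NADPH.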 The essentials:
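With metabolic activation: human liver microsomes (0.5 mg/mL final) plus NADPH (0.5 mg/mL final) added alongside compounds to p53RE-bla cells; 16 h 37 C exposure; beta-lactamase read by LiveBLAzer fluorescence.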

Assay [17] in a line: p53 small molecule agonists, cell-based qHTS assay with rat liver microsomes (AID 1963578). The essentials:
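Metabolic activation by rat liver microsomes and NADPH, each 0.5 mg/mL final, added right after compounds to p53RE-bla reporter cells (4,000/well, plated 5 h earlier). 16 h at 37 C, then LiveBLAzer substrate for 2 h at room temperature in the dark; fluorescence read-out.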

In assay [18] the target is Muscarinic acetylcholine receptor M1 (Homo sapiens) (UniProt P11229). The experiment in a line: Cholinergic receptor muscarinic 1 (CHRM1) small molecule antagonists, cell-based qHTS assay (AID 1963588). Further: nearly all actives have a fitted effect of over 40% in size. The method in brief: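 CHRM1-CHO calcium-flux assay, antagonist mode. Cells were seeded 18 h, dye-loaded 1 h at 37 C and given compound for 5 min at RT, then acetylcholine was added at 50nM. FDSS fluorescence was read 3 min; 15 concentrations, three runs.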

Assay [19] can be described thus: p53 small molecule agonists, cell-based qHTS assay (AID 1963582; active means well fitted activation curve with a large enough effect in the signal ratio in the repeat runs, not every such curve was filed as active; the % refers to the signal ratio). The method in brief: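 p53RE-bla beta-lactamase reporter cells rested 5 h at 37 C/5% CO2, then received compounds in DMSO by pin transfer and were incubated 16 h at 37 C. LiveBLAzer B/G FRET substrate was loaded for 2 h at room temperature before fluorescence reading.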

Chain of Beta-2 adrenergic receptor (Homo sapiens) (P07550 whole entry, looked up): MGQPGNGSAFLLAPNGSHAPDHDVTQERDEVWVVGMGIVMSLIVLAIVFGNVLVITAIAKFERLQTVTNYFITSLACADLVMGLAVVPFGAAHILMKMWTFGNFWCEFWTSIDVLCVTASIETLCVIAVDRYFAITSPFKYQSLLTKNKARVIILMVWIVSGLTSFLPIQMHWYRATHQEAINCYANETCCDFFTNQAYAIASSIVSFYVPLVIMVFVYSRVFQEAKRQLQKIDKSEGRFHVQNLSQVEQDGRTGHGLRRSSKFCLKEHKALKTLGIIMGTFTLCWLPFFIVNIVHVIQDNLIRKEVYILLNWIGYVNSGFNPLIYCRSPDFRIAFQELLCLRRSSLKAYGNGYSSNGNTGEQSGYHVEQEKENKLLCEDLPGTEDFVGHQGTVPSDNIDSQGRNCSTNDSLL
Chain of D(2) dopamine receptor (Homo sapiens) (P14416 whole entry, looked up): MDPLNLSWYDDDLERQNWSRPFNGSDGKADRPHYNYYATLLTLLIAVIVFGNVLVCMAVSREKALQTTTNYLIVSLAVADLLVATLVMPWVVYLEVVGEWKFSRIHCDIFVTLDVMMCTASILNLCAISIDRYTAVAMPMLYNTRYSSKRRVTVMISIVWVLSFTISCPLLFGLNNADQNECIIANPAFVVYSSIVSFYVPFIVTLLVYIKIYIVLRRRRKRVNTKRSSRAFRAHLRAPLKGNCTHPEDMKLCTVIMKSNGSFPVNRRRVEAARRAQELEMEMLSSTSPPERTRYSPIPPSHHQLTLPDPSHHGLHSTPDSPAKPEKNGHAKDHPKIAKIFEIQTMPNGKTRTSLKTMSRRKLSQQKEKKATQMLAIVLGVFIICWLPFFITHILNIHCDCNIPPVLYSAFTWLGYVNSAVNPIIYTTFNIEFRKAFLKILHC
Chain of 5-hydroxytryptamine receptor 2A (Homo sapiens) (P28223 whole entry, looked up): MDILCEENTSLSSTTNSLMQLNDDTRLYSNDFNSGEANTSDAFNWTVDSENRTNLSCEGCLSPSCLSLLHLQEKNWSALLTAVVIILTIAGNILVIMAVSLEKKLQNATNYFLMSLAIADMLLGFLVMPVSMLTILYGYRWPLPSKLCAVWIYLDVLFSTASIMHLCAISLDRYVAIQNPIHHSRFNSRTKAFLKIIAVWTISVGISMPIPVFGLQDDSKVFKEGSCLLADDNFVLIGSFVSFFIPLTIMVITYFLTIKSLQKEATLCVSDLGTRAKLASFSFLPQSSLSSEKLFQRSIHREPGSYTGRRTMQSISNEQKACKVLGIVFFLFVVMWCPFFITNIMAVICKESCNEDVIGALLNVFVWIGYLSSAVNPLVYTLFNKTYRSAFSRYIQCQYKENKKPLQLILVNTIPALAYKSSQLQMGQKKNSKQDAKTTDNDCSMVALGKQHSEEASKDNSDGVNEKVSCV
Chain of Gonadotropin-releasing hormone receptor (Homo sapiens) (P30968 whole entry, looked up): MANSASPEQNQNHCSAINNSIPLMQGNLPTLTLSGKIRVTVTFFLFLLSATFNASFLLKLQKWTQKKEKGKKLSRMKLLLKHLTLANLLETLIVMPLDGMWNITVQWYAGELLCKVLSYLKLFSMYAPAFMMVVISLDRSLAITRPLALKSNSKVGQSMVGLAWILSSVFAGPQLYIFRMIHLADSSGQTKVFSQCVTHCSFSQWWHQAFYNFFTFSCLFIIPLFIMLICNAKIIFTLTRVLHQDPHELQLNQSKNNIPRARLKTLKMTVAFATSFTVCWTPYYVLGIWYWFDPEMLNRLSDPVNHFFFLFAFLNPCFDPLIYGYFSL
Chain of Muscarinic acetylcholine receptor M1 (Homo sapiens) (P11229 whole entry, looked up): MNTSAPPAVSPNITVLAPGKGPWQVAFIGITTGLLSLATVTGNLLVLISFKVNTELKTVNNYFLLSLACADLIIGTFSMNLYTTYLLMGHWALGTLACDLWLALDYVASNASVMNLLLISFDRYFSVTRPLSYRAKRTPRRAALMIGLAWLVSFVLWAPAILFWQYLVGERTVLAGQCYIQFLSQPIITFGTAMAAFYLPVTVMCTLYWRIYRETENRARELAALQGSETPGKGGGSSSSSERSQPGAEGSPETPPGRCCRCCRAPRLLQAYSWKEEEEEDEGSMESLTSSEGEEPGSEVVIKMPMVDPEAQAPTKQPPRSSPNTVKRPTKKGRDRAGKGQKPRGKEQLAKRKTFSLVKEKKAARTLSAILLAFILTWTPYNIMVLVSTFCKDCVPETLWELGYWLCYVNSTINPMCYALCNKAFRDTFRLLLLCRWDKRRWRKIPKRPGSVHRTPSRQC
Chain of KiSS-1 receptor (Homo sapiens) (Q969F8 whole entry, looked up): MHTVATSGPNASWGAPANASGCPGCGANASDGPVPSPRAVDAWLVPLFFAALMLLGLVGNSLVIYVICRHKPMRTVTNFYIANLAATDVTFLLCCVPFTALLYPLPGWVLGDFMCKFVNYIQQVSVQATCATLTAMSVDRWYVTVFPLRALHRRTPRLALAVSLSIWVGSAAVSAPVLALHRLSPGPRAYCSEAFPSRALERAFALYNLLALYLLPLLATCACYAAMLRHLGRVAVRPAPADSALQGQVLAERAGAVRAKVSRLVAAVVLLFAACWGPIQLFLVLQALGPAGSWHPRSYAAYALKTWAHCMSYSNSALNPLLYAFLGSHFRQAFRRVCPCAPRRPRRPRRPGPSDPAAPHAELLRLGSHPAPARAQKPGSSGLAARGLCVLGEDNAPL

As for `[C-]1=CC=CC1.[Cl][Zr+2][Cl].c1cc[cH-]c1`, the Potency result in assay [1], in [2], in assay [3], in assay [4], in [5] and in assay [6] was “inactive” in each case. Also, the Potency entry in [7], in assay [8], in assay [9], in [10], in assay [11] and in [12] was “inactive” throughout. The Potency entry in [13], in assay [14] and in assay [15] was “inactive” each time.

In the case of `ClC(Cl)(Cl)Cl`, the Potency result in assay [1], in assay [2], in assay [3], in [16], in assay [17] and in [5] was “inactive” throughout. For the same compound, the Potency entry in [7], in [11], in assay [12], in assay [13], in assay [14] and in assay [15] was “inactive” in each case.

For the compound `CC1C(=O)C[C@]2(C(C)C)C[C@H]12` (some centres undefined), the Potency result in assay [1], in assay [2], in assay [3], in assay [4], in [5] and in [6] was “inactive” in each case. The Potency result in assay [7], in assay [8], in assay [9], in assay [18], in assay [10] and in assay [11] was “inactive” throughout. The Potency entry in assay [13] and in [15] was “inactive” in each case.

On to `C[C@H]1CC[C@@H]2[C@@H](C)[C@H]3[C@H](C[C@H]4[C@@H]5CC=C6CC(O[C@@H]7O[C@H](CO)[C@H](O)[C@H](O[C@@H]8O[C@H](CO)[C@@H](O)[C@H](O)[C@H]8O)[C@H]7O[C@H]7O[C@@H](C)[C@H](O)[C@@H](O)[C@H]7O)CC[C@]6(C)[C@H]5CC[C@]34C)N2C1` (some centres undefined), for which the results for the Potency in assay [1], in [2] and in assay [9] were 22.4 µM (active), 10.1 µM (active) and 63.7 µM (active), respectively. The Potency result in assay [3], in [4], in [5], in assay [6], in [7] and in assay [8] was “inactive” each time. Also, the Potency result in [18], in [10], in assay [11], in assay [12], in assay [13] and in [15] was “inactive” throughout.

With `CCCCn1cc[n+](C)c1` (tested in a mixture with another compound), the Potency result in assay [1], in assay [2], in assay [3], in assay [4], in assay [5] and in assay [6] was “inactive” in each case. Besides, the Potency entry in assay [7], in [9], in assay [10], in assay [11], in assay [12] and in [13] was “inactive” each time. Moreover, the Potency entry in [15] was “inactive”.

As for `COP(=S)(OC)Oc1nc(Cl)c(Cl)cc1Cl`, the Potency entry in [1], in assay [2], in assay [3], in assay [4], in assay [5] and in assay [6] was “inactive” each time. The Potency entry in assay [19], in assay [9], in assay [18], in [10], in assay [13] and in [14] was “inactive” in each case. In assay [15], the Potency result was “inactive”.

In the case of `ClCCCCCCCl`, the Potency result in [1], in assay [2], in assay [3], in assay [4], in [5] and in [6] was “inactive” in each case. Moreover, the Potency result in assay [7], in [9], in [18], in assay [10], in [11] and in assay [12] was “inactive” throughout. Further, the Potency entry in [13], in [14] and in assay [15] was “inactive” in each case.

For the compound `O=[N+]([O-])C(Br)(CO)CO`, the Potency result in assay [1], in assay [2], in assay [3], in assay [4], in assay [5] and in assay [6] was “inactive” in each case. Besides, the Potency entry in [7], in assay [8], in [18], in assay [10], in assay [11] and in [13] was “inactive” each time.

Take `Oc1c(I)cc(I)cc1I`: the values for the Potency in assay [1] and in assay [8] were 30.6 µM (active) and 42.1 µM (active), respectively. The Potency result in assay [2], in assay [3], in [16], in assay [5], in assay [10] and in [12] was “inactive” throughout. The Potency entry in [13] and in assay [15] was “inactive” throughout.
